About 21,000 targets were measured; listed, in parts, are those with the largest changes and a random draw of the rest.
Compound: Cc1cc(ccc1-c1ccccc1)C(=O)N1CCCN(CC1)C(=O)CCl [compound 10]
Experiment: probe-labelled cysteine peptide fold change vs DMSO (competition) (log2 fold change); higher = less target engagement (more negative = stronger competition)
Settings: THP-1, incubation time: 4 h
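Further: competitive profiling in live THP-1 cells: cysteine peptides tagged with an iodoacetamide desthiobiotin (IA-DTB) probe, intensity after compound treatment relative to DMSO-treated cells.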

Sequence of UniProt P31939 (P31939 whole entry, looked up): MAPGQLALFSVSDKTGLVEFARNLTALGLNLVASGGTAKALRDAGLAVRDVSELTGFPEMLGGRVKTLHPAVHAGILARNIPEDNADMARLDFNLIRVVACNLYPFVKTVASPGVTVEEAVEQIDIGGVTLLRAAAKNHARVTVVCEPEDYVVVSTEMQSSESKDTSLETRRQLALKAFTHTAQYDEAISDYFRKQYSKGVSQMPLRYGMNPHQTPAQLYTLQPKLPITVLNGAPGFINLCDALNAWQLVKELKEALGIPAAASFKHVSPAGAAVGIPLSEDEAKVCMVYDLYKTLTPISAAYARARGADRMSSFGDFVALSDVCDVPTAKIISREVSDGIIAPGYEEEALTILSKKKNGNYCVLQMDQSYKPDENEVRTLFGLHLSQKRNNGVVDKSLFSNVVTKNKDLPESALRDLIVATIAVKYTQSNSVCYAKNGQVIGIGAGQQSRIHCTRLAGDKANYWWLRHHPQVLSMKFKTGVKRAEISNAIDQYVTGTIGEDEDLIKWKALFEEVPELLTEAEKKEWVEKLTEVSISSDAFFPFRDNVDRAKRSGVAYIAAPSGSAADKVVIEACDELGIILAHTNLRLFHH
Sequence of UniProt P23634 (P23634 whole entry, looked up): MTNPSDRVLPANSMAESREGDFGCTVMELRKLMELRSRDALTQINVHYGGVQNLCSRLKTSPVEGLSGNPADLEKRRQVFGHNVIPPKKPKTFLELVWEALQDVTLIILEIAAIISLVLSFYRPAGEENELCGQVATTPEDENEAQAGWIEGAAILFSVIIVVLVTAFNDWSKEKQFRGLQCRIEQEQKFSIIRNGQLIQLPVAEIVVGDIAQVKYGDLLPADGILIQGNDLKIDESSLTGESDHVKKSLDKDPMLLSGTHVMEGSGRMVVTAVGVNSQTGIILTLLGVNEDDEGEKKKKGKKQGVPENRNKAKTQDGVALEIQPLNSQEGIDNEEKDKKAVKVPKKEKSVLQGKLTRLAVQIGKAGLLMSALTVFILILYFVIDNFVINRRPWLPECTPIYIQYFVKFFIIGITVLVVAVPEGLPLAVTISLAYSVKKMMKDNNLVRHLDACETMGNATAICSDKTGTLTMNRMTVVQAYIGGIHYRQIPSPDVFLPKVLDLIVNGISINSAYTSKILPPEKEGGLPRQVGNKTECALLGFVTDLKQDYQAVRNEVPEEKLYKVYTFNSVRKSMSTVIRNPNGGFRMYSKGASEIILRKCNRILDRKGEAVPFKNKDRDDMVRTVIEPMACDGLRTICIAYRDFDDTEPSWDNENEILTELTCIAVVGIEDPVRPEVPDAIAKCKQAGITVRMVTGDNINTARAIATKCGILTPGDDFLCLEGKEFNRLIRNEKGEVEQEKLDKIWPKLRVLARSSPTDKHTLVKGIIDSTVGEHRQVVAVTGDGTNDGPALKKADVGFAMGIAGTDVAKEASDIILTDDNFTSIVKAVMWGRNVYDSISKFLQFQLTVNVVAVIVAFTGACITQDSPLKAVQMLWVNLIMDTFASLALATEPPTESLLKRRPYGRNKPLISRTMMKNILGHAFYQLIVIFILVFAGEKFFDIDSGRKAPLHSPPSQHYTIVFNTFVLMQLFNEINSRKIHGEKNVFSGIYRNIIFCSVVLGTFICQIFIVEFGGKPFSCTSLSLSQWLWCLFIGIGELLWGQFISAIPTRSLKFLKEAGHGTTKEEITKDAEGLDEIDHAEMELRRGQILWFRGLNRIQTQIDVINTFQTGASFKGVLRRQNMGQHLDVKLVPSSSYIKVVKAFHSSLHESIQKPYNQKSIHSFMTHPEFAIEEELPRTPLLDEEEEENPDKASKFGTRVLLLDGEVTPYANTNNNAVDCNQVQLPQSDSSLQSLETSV
Sequence of UniProt P30837 (P30837 whole entry, looked up): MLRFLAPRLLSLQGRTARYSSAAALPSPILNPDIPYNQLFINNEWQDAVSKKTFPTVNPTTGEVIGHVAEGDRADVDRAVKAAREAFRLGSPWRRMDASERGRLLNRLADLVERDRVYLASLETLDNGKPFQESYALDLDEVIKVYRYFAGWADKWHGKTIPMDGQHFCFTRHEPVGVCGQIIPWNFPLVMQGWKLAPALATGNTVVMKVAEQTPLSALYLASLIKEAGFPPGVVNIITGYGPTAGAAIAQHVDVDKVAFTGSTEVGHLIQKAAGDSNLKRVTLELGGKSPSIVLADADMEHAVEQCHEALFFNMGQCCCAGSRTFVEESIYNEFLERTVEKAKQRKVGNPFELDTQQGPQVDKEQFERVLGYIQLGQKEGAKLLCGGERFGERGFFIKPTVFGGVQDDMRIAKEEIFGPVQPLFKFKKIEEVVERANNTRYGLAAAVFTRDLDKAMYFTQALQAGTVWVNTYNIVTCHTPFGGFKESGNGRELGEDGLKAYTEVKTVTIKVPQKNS
Sequence of UniProt P32121 (P32121 whole entry, looked up): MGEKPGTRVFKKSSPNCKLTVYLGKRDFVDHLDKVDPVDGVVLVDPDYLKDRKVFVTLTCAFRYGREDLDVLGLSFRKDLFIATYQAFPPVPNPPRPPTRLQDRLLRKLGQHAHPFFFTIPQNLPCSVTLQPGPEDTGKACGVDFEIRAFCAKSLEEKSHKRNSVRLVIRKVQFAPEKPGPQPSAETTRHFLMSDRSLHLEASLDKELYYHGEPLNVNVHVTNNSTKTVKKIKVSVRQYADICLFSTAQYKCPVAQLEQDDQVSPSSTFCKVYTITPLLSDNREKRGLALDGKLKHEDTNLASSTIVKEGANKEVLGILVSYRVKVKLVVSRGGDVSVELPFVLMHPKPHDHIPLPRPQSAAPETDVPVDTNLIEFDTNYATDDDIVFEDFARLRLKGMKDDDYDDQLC
Sequence of UniProt Q93050 (Q93050 whole entry, looked up): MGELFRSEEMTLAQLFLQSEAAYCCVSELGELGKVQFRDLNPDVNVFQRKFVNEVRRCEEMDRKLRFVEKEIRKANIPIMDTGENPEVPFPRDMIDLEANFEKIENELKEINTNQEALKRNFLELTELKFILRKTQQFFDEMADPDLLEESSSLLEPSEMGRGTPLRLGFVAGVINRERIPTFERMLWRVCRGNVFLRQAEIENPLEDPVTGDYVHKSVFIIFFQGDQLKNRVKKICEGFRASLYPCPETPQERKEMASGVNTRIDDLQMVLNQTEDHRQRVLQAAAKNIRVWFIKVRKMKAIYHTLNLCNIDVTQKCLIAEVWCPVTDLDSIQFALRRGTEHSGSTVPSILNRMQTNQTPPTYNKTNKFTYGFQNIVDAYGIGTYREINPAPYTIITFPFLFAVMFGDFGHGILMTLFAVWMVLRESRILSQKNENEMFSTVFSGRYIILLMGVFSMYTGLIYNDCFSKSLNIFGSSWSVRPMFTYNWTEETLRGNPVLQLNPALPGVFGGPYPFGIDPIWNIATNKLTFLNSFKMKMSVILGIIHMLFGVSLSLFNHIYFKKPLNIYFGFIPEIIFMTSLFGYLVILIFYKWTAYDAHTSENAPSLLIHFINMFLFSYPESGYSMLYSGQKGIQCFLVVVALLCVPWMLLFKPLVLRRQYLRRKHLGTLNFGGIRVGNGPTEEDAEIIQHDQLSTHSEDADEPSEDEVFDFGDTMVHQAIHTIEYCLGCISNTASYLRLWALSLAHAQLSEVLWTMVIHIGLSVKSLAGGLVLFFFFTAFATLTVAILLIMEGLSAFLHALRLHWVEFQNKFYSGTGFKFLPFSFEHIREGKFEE
Sequence of UniProt Q66PJ3 (Q66PJ3 whole entry, looked up): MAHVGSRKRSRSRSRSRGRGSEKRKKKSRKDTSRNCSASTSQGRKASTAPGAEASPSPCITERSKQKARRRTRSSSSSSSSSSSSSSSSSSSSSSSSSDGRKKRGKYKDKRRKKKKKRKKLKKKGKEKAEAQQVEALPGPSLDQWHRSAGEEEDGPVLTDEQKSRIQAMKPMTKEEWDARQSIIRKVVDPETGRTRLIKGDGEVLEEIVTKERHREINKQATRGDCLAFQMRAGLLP
Sequence of UniProt P54259 (P54259 whole entry): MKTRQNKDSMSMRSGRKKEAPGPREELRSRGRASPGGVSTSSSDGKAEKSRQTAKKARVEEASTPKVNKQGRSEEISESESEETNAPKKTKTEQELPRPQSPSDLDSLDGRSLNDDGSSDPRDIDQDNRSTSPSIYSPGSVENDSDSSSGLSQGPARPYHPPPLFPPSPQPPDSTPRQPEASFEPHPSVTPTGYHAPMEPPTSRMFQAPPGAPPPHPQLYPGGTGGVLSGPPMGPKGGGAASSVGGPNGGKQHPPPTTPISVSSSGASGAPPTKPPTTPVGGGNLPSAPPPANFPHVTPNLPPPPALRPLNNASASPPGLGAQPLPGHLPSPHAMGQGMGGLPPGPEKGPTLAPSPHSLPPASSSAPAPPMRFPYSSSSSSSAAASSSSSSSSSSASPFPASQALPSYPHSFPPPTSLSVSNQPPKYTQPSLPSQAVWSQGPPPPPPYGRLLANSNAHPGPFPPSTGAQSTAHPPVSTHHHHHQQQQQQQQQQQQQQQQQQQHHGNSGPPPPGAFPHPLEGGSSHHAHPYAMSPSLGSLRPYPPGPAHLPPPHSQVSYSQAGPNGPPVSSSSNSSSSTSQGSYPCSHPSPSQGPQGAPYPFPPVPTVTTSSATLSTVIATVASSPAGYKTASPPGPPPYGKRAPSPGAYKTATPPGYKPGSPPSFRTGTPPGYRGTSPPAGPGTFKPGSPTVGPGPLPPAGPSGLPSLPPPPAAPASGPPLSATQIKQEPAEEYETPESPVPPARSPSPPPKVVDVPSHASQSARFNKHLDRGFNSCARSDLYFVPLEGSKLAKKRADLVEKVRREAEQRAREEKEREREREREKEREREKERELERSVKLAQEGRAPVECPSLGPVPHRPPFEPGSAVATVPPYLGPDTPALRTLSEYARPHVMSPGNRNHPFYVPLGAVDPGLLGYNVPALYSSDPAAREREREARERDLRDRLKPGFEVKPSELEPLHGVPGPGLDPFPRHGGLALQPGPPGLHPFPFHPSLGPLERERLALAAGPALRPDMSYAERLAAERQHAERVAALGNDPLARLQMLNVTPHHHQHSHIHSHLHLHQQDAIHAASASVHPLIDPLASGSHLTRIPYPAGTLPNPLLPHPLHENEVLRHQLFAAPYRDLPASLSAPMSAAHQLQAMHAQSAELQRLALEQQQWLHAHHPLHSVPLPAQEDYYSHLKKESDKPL

| Target | probe-labelled cysteine peptide fold change (10 µM) | probe-labelled cysteine peptide fold change (50 µM) |
| --- | --- | --- |
| ATP6V0A1_Q93050_58_RCEEMDR (UniProt Q93050) | 0.102 | 0.183 |
| AGL_P35573_126_VGADNHVLPLDCVTLQTFLAK (UniProt P35573) | 0.128 | 0.0379 |
| ANKRD11_Q6UB99_1339_ESACLPEK (UniProt Q6UB99) | -0.0313 | -0.174 |
| ASCC3_Q8N3C0_366_KAGEDLEVSEGLMCFDPK (UniProt Q8N3C0) | -0.217 | -0.375 |
| ARHGAP44_Q17R89_193_ADALREEMEEAANRVEICR (UniProt Q17R89) | -0.0472 | -0.212 |
| ATIC_P31939_101_VVACNLYPFVK (UniProt P31939) | 0.119 | 0.0511 |
| ACSL3_O95573_85_SVNSLDGLASVLYPGCDTLDK (UniProt O95573) | 0.0339 | 0.289 |
| ALDH9A1_P49189_355_VLCGGDIYVPEDPK (UniProt P49189) | -0.105 | 0.0431 |
| ALDOA_P04075_178_YASICQQNGIVPIVEPEILPDGDHDLKR (UniProt P04075) | 0.281 | -0.12 |
| ATM_Q13315_1396_ATFAYISNCHK (UniProt Q13315) | -1.94 | -2.52 |
| ANLN_Q9NQW6_978_CQVNSSVEER (UniProt Q9NQW6) | 0.153 | 0.239 |
| ACTR3_P61158_8+12_LPACVVDCGTGYTK (UniProt P61158) | -0.243 | -0.313 |
| ATP2A1_O14983_349_SLPSVETLGCTSVICSDK (UniProt O14983) | -0.0681 | -0.0742 |
| ATP2B4_P23634_632_TVIEPMACDGLR (UniProt P23634) | -0.0204 | -0.262 |
| ALCAM_Q13740_270_CLGNGNPPPEEFLFYLPGQPEGIR (UniProt Q13740) | -0.0239 | 0.0758 |
| ANKFY1_Q9P2R3_389_TPLHVSIMAGNEYVFSQLLQCK (UniProt Q9P2R3) | 0.123 | 0.15 |
| ANKRD17_O75179_564_AGADIELGCSTPLMEAAQEGHLELVK (UniProt O75179) | 0.0101 | -0.0606 |
| ALDH1B1_P30837_169_TIPMDGQHFCFTR (UniProt P30837) | 0.00215 | -0.131 |
| ALKBH3_Q96Q83_201_CPIIASLSFGATR (UniProt Q96Q83) | 0.189 | -0.104 |
| AFG3L2_Q9Y4W6_313_DVAGCEEAKLEIMEFVNFLK (UniProt Q9Y4W6) | -0.324 | -0.391 |
| ATM_Q13315_2770_SGVLEWCTGTVPIGEFLVNNEDGAHKR (UniProt Q13315) | 0.0886 | -0.152 |
| ATRX_P46100_235_WCAEGGNLICCDFCHNAFCK (UniProt P46100) | 0.0337 | -0.0739 |
| ANXA4_P09525_315_KVLLVLCGGDD (UniProt P09525) | -0.0611 | -0.661 |
| APBB1IP_Q7Z5R6_401_YLCCDDTR (UniProt Q7Z5R6) | -0.318 | -0.372 |
| ARHGEF6_Q15052_319_VGGCLLSLMPHFK (UniProt Q15052) | -0.297 | -0.105 |
| ARRB2_P32121_126_KLGQHAHPFFFTIPQNLPCSVTLQPGPEDTGK (UniProt P32121) | -0.12 | -0.146 |
| ATP2B1_P20020_547_TECALLGLLLDLKR (UniProt P20020) | -0.138 | -0.507 |

| Target | probe-labelled cysteine peptide fold change (10 µM) | probe-labelled cysteine peptide fold change (50 µM) |
| --- | --- | --- |
| ACOX1_Q15067_392_AFTSWTANTGIEACR (UniProt Q15067) | 0.0592 | 0.0993 |
| AIDA_Q96BJ3_69_IATCLELR (UniProt Q96BJ3) | -0.123 | -0.606 |
| ATOX1_O00244_41_VCIESEHSMDTLLATLKK (UniProt O00244) | 0.237 | -0.215 |
| ALDH9A1_P49189_45_VIATFTCSGEK (UniProt P49189) | -0.00832 | 0.0216 |
| ALDOA_P04075_339_RALANSLACQGK (UniProt P04075) | -0.187 | -0.104 |
| AP1G1_O43747_392_ELLYFLDSCEPEFK (UniProt O43747) | 0.183 | 0.273 |
| ATRX_P46100_1242_IKPVTENLVLSSHTGFCQSSGDEALSK (UniProt P46100) | -0.15 | -0.661 |
| ATP5F1A_P25705_244_KLYCIYVAIGQK (UniProt P25705) | -1.08 | 0.236 |
| ARL6IP4_Q66PJ3-3_220_NCSASTSQER (UniProt Q66PJ3) | -0.274 | -0.819 |
| ANKHD1_Q8IWZ3_1716_GGCNITAIQDVTGAHIDVDK (UniProt Q8IWZ3) | 0.183 | 0.0508 |
| AIP_O00170_122_HCCGVAQMR (UniProt O00170) | -0.267 | -2.09 |
| ACSL4_O60488_221_TALLDISCVK (UniProt O60488) | 0.177 | 0.0446 |
| ARFGEF1_Q9Y6D6_1729_QETSSLACGLR (UniProt Q9Y6D6) | -0.151 | 0.114 |
| AIP_O00170_121+122_HCCGVAQMR (UniProt O00170) | -0.298 | -1.16 |
| ACSL4_O60488_420_GYDAPLCNLLLFKK (UniProt O60488) | -0.291 | -1.12 |
| ANKMY2_Q8IV38_390_LDVNSNCVNEEQPEAEVGISQK (UniProt Q8IV38) | -0.281 | -0.0242 |
| AKR1A1_P14550_46_HIDCAAIYGNEPEIGEALKEDVGPGK (UniProt P14550) | -0.393 | -1.14 |
| AP2B1_P63010_565_PLISEETDLIEPTLLDELICHIGSLASVYHKPPNAFVEGSHGIHR (UniProt P63010) | 0.119 | -0.142 |
| AKR1B1_P15121_45_HIDCAHVYQNENEVGVAIQEK (UniProt P15121) | 0.0652 | -0.0317 |
| ADAM9_Q13443_539_DCFIEVNSK (UniProt Q13443) | -0.0729 | -0.137 |
| ATAD1_Q8NBU5_229_AQFMSLWDGLDTDHSCQVIVMGATNRPQDLDSAIMR (UniProt Q8NBU5) | 0.117 | 0.088 |
| ALDH3A2_P51648_226_DCDLDIVCR (UniProt P51648) | -0.0334 | -0.00592 |
| ADAR_P55265_851_CFNTLTNSFQPSLLGR (UniProt P55265) | -0.0671 | 0.166 |
| ALDH9A1_P49189_267_SPLIIFSDCDMNNAVK (UniProt P49189) | 0.208 | 0.2 |
| ARHGAP25_P42331_448_CFLTSAFQGANSSK (UniProt P42331) | -0.526 | -1.52 |
| ALDH18A1_P54886_674_SLRTEYGDLELCIEVVDNVQDAIDHIHK (UniProt P54886) | 0.115 | -0.188 |
| ATN1_P54259_851_APVECPSLGPVPHRPPFEPGSAVATVPPYLGPDTPALR (UniProt P54259) | -0.143 | -0.422 |

Reference: the supplement of paper PMC12067093, “Discovery and optimisation of a covalent ligand for TRIM25 and its application to targeted protein ubiquitination” (Chemical Science, 2025)
